Reference: PubChem BioAssay (NCATS)
Inconclusive results are not listed. Values without a mark were called inactive. Calls follow the shape of the full dose curve.

Test: Validation screen for inhibitors of Lassa infection (AID 463096)
Conditions: Lassa virus infection, cell-based; series mostly up to 46.1 µM; activity change, negative = inhibition: at the top concentration
% is scaled to controls: 0 for no effect and ±100 for the full control effect.

Row | SMILES | activity change, negative = inhibition
1 | CC(CCc1ccc(O)cc1)NCCc1ccc(O)c(O)c1 (centres undefined) | -20.3%
2 | O=C(NCC1CCCCN1)c1cc(OCC(F)(F)F)ccc1OCC(F)(F)F (centres undefined) | 0.275%
3 | COc1ccc(C2CNC(=O)C2)cc1OC1CCCC1 (centres undefined) | -12.8%
4 | NC(=O)c1cnccn1 | 4.94%
5 | Cc1scc2c1N(C(=O)CN1CCN(C)CC1)c1ccccc1NC2=O | -7.72%
6 | C[C@H]1O[C@@H](n2cc(F)c(=O)[nH]c2=O)[C@H](O)[C@@H]1O | -14.9%
7 | CCN(CC)CCNC(=O)c1cc(S(C)(=O)=O)ccc1OC | 16.8%
8 | c1ccc2c(c1)CCCC2C1=NCCN1 (centres undefined) | 0.121%
9 | CCN1CCC[C@H]1CNC(=O)c1cc(S(N)(=O)=O)ccc1OC | 30.8%
10 | Clc1cccc(Cl)c1NC1=NCCN1 | 34.1%
11 | N[C@@H](COP(=O)(O)O)C(=O)O | 11.7%
12 | CCO/C([O-])=N/c1c[n+](N2CCOCC2)no1 | 26.3%
13 | CNCC(O)c1ccc(O)c(O)c1 (centres undefined) | 2.72%
14 | CCN(CC)CCNC(=O)c1ccc(N)cc1 | -23.2%
